Reference: PubChem BioAssay AID1347426 (Functional Genomics Laboratory (NCATS/FGL), 2020)
The campaign covered roughly 31,000 sequences. About 1,400 (4.5%) were called active. Only a selection was taken, and actives are over-represented in it overall. Unmarked numbers belong to inactive results.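 How the source made its calls: active means median seed-adjusted z-score above 1 or below -1; inactive means the rest.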

Experiment: Novel Modifiers of Survival Motor Neuron (SMN) Protein: Gene Identification via Genome-wide siRNA Screen;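 further: luminescence tracks full-length SMN protein made from the SMN2 reporter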
Conditions: HEK293T SMN2-luciferase reporter, siRNA knockdown, 72 h; actives lie on both sides
Procedure, shortened: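 HEK293T cells stably carrying an SMN2 promoter/splicing cassette–luciferase reporter were reverse-transfected with 1 pmol siRNA per well (druggable-genome library, 3 siRNAs per gene) and grown 72 h at 37 °C. Luminescence, normalized to negative-control siRNA and log10-transformed, was scored as MAD.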

| Sequence | median seed-adjusted z-score |
| --- | --- |
| GUUCCGUACAGAUAAAGGATT against SAE1 | 0.831 |
| GCAGAACUGACAGUCGAUATT against DMTF1 | 0.396 |
| GGCUGUUCGAGUCCUGAAATT against FMO1 | 0.323 |
| CAAUGUUUACUACAAUGAATT against TUBB2B | 0.935 |
| GGACAUUCGUCAGAUUUAUTT against TEAD1 | 1.31 (active) |
| GGGAAAAAGUUCUUGCGUATT against USP12 | 0.121 |
| GGCUCAAGGGCUUUGCUGATT against ADSSL1 | 0.0976 |
| GGAUAGCACAUGAUACAGATT against GAN | -1.07 (active) |
| GCAAGACCUAAGCAAACUATT against BXDC1 | 0.173 |
| CUGUACAACGUCAACCUCATT against SCNN1D | -1.8 (active) |
| CAGAGUAUGUAAAUAGACATT against CAPRIN1 | 1.36 (active) |
| GGAAUGCUAAGUUCCGAGATT against ARFGAP1 | 0.123 |
| GAAUGAUGAUGCAUGCCUUTT against MS4A10 | -0.24 |
| GGAUCUACGUGUACGUCAATT against LPAR3 | -0.3 |
| CCGCCCAAGUAGUAAAGAATT against ADCY3 | -0.294 |
| GAAGUCACGUCACUACUUATT against ZNF644 | 0.389 |
| CCUUCUACAGGAUCUCCAATT against ADRA1A | -1.06 (active) |
| GCAGUACUCUGCUACCUGATT against IL22RA1 | -1.14 (active) |
| AGCAAAGUGUUCUACCUGATT against YWHAG | 1.98 (active) |
| CACGAAAACUUACCCAGAATT against DGUOK | 0.0168 |
| GAAAUUGAUAAGCAAAGUATT against TRO | 2.04 (active) |
| GAGUUUAAUCUGAUUGAUATT against MOBKL1B | 0.31 |

| Sequence | median seed-adjusted z-score |
| --- | --- |
| GGAAACUUCUCACCUAUGATT against MAGED1 | 0.524 |
| GGCUUAACUUUAGUGUUGATT against PRDM2 | 1.12 (active) |
| GGACAGGAAGAUACAAGAATT against GPR113 | -0.434 |
| GAAUGAUAUUGUCCAUCGATT against CDKL5 | -0.256 |
| AGCCGUGGAUGGUAGAUCUTT against ZNF2 | -0.119 |
| AUACAGAUGAUAAACCAUUTT against ZBTB34 | 0.0298 |
| GGUUGUUUUGGAAACCGAATT against NAT12 | -0.0807 |
| GAGUUUCGCCUGCUACAGATT against CELSR3 | 0 |
| CCCUGCUCCUCACUCAUUUTT against KRTAP5-5 | -1.07 (active) |
| GCUGCUUGUGGAUUCGCUATT against TLN2 | -0.0106 |
| GCCUUAAGGAUGAAGAUAATT against FOXR2 | 0.593 |
| CCACCUAUAAAGUUCUAAATT against CAPRIN1 | 1.36 (active) |
| GCAUGUUCCAGAUCUAUCATT against DRD5 | -0.18 |
| GUGAUAAAGUGAUAAGAUUTT against CPA6 | 0.343 |
| GGCUCAUUGAGACGACUGATT against RCADH5 | -0.158 |
| CGGUAUAAUCGGAAUCGGATT against MKI67IP | 0.426 |
| AGAAAUUGGUGUUCAGAAUTT against GTF2F2 | -1.14 (active) |
| CCAUGAGUGUGACUCUCAATT against ZNF599 | 0.0896 |
| CCGGUCAACUGUUACGUAUTT against GJA5 | 0.707 |
| CAUCCCUUGUAAUUCACAATT against ZNF702 | 0.204 |
| CAAAGAUCAUGAUAUUCCATT against JUB | -0.0898 |
| CAUCAUCUCUGGAACUCUUTT against ALAS2 | -0.142 |

| Sequence | median seed-adjusted z-score |
| --- | --- |
| UGGGUUGGAUGAUACCUUATT against GATA5 | 0.15 |
| GGACGUGACCAUCAUGUACTT against IRF7 | -0.304 |
| CGACCUACCGAGAAGAAAATT against GJB3 | -0.198 |
| GCACAGACCUGGUGUGGAATT against NECAB2 | -0.286 |
| GCAUGUCUCUAAUAUUCCUTT against RBM9 | 0.895 |
| CAGGCACAGUUGCCGAUUATT against CD247 | -0.522 |
| GAAAUACCCUCACAUGUUATT against LSM2 | -1.48 (active) |
| GAACCUCAGUUGAGUAUUUTT against RPE | 0.616 |
| GAAUUCAGCAUGACCGAUATT against GABPA | 1.43 (active) |
| CGAAAACUGAUACACUUGATT against KSR2 | -0.371 |
| CAAUGUUACCAAAACCGAATT against ACVR1C | -0.0005 |
| CGAUGGAGAUGUUUCGGGATT against KCNA2 | -1.03 (active) |
| CUGAUAAAGUGGGUCAACATT against TNFRSF10B | 0.064 |
| GCAGAAGGCUCAGUAGCUATT against NAT5 | -0.0124 |
| GGUUAUAACGGGACGAUUUTT against KIF5C | 0.283 |
| CGGUAUUAUUGUCAUUGCATT against UBE2K | 0.497 |
| GCAUCGCUGUUACCCAUCUTT against CCRN4L | -0.572 |
| GGAGAUAGCUUUGCCUAUATT against RBM15B | -0.183 |
| GGUUCACGGUUCAAAAUCATT against SLC25A24 | -0.0384 |
| GGUGACCGGUUACUUGGGATT against FFAR1 | 0.248 |
| CAGGCAAAGUUCGACAGUATT against HEPH | -0.293 |
| GCCUGAGACCAAAAACAGATT against SLC2A9 | 0.216 |

| Sequence | median seed-adjusted z-score |
| --- | --- |
| AGCAGGCUUUGAUCAUUGATT against FKBP6 | -1.12 (active) |
| GCAGAAUACUUCUAUGAAUTT against WIF1 | -0.521 |
| GUCAGUUGUUAGAACAUAATT against TRIM24 | -0.22 |
| CGGGUACAAGGAUUGGUUUTT against ROM1 | 0.41 |
| GACCUAUCCUUGCACCAGATT against ECT2 | 0.04 |
| GGGUUUAUAUCGAACGCAATT against RNF144B | 0.642 |
| CAAUGUUUGUCUGGUCAUATT against ZDHHC2 | 0.133 |
| GGUACUCGGUGGAAACCAATT against CNKSR3 | 0 |
| GGCACGUCCUGUUACACCATT against LMO4 | -0.067 |
| GAAGGUUUCUGUGCCCUCATT against SLC4A9 | 0 |
| AUUUAUUUGUUGAGGUUAUTT against PIM3 | -1.01 (active) |
| AAAUGUAACCUUUUGCUUUTT against DAD1 | -0.45 |
| GAGCAGAAAUUAUUCGUUATT against PGDS | 0.02 |
| CGGAAGGUAGUAAACCUUUTT against AMY1A | 0.272 |
| GCCUUUUGCUCAUCUCACUTT against TNFSF11 | 0.0212 |
| GCACGAUUACUACUACCGATT against PNPLA1 | 0.00692 |
| GCUCAGAUGUUAUUCGGGATT against SKIV2L | 0.209 |
| GCAGAGUGCUUCCCAGUGATT against JRK | -0.624 |
| CAAUGGUCCAAGUCUAACATT against EEF1E1 | -1.45 (active) |
| GCUGAAAUCAAAAAGCGGATT against RAB1B | 1.55 (active) |
| AAUCAGAUUCUCAACCUAATT against KRT10 | 0.493 |
| GAGCAUUUGUGCGCAAGUUTT against NRP2 | 0.477 |

| Sequence | median seed-adjusted z-score |
| --- | --- |
| GAGUUUUUCGAGCUCAUGATT against PGS1 | 1.36 (active) |
| CGAGAUAACUACUGCCGAUTT against PCOLCE2 | -1.15 (active) |
| CGCUAUCCCAAUCGCUUUATT against CYB5R1 | 0 |
| CAAAGGUUAUUCUGCAUAUTT against CTSO | 0.322 |
| CCGUAUGUUUUGCUGCAAATT against ABCC4 | -1.66 (active) |
| UAGGGAAGCUGAAAGUGCATT against OXER1 | -0.471 |
| CUGUUUAACUGUGAGAUCATT against ANP32E | -0.0648 |
| GGAUAUUAGUGUCGUGCAATT against ARHGEF7 | 0.185 |
| CCAACUCGGCAAAACCGUUTT against NDUFS3 | -0.54 |
| CGGGUAUGUUGAUAGCAUATT against FAM12B | 0.312 |
| GCACUAAUCUGCAAACUGUTT against SPTB | 0.153 |
| GGUAGCUUCUGAUAAUGAUTT against LEO1 | 1.2 (active) |
| GGAUGGCCAUUGAAGGGAUTT against ECHDC2 | -0.0827 |
| CACUGAAGCUGUACAACAATT against TSHR | 0.851 |
| CUAUCCACCAUACAUUUCATT against NTM | 0 |
| CUAUAGCAAGUGAACUAAATT against COG5 | -0.0609 |
| GGAAUGUCACGGCUAAUCATT against PITPNM3 | -0.0378 |
| GUGUCGUACUCACAUCCAUTT against PTCH2 | -0.191 |
| GGUGCGGAGAGAUGAGAUATT against PPM1M | 0 |
| CAUCAGUCAUAAUGCCUAUTT against MAP1D | 0.155 |
| GGUUGACAAAUGCAGGAUATT against RIOK2 | -0.16 |
